Experimental data taken from PubChem BioAssay.
Calls of active or inactive are those of the source.

Assay: growth of efflux-deficient E. coli DRC39 – strain DRC39, OD650, 24 h, E. coli filamentation inducers, primary screen (AID 1178);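 further: growth measured as culture turbidity by optical density at 650 nm; test concentration not given here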
Settings: E. coli DRC39 acrAB, higher = more signal, called active from +8 up or from −8 down

z-score, inactive:
C[C@@H]1NC(=O)[C@@H](C)COC(=O)[C@H](C)NC(=O)[C@@H](C)COC1=O -0.0144
C[n+]1ccc(-c2ccc(CO)cc2)cc1 0.207
O=C1C[C@@H](O)[C@@H](O)[C@@H]2[C@@H]3C(=O)N(C[C@@H]4CCCO4)C(=O)[C@@H]3CC[C@H]12 0.343
CCN1C(=O)[C@@H]2[C@H]3C(=CC[C@@H]2C1=O)C1(OCCCO1)[C@H]1O[C@H]1[C@H]3O -0.124
COC(=O)C=CCCc1coc(C=CCNC(=O)OC)n1 -1
COC(=O)CC=C[C@@H](C)[C@@H](C=NO[C@@H](C)c1cn([C@H](CO)Cc2ccccc2)nn1)NS(=O)(=O)c1ccc(C)cc1 0.196
O=C(NN=C1C[C@@H](O)[C@@H](O)[C@@H]2[C@@H]3C(=O)N(C[C@@H]4CCCO4)C(=O)[C@@H]3CC[C@@H]12)OCc1ccccc1 -0.0573
CCOC(=O)C1=NO[C@@]2(C=C(Br)C3(OCCCO3)[C@H]3O[C@H]32)C1 0.58
COCCNC(=O)OCC1CCCC2(CC(OC(=O)NCc3ccc4c(c3)OCO4)CC(CCC(=O)N[C@@H](C)C(=O)OC)O2)O1 (some centres undefined) 0.311
COc1ccc(COC(=O)NN=C2C[C@@H](O)[C@@H](O)[C@@H]3[C@@H]4C(=O)N(c5ccc(F)cc5F)C(=O)[C@@H]4CC[C@H]23)cc1 -0.0692
CC(CCN1CCCc2nc(C)c(C)cc21)=NOC(C)CN1CCCCc2nc(C)c(C)cc21 (centres undefined) 0.315
COC(=O)CC=C[C@@H](C)[C@@H](C=NOCC[C@@H]1C=C[C@H](OC(C)=O)[C@@H](COC(C)=O)O1)OC 0.157
CC(CCN1CCCCc2nc(C)c(C)cc21)=NOC[C@@H](O)COCc1ccco1 -0.0051
CCOC(=O)[C@H](Cc1ccccc1)NC(=O)CCC1CC(OC(=O)NCc2cccc3ccccc23)CC2(CCCC(COC(=O)NCc3cccc(C(F)(F)F)c3)O2)O1 (some centres undefined) 0.213
CCOC(=O)[C@H](CC(C)C)NC(=O)CCC1CC(OC(=O)NCCc2ccc(F)cc2)CC2(CCCC(COC(=O)NCCOc3ccccc3)O2)O1 (some centres undefined) -0.183
COC(=O)[C@H]1[C@@H](O)[C@@]2(O)c3ccccc3O[C@@]2(c2ccccc2)[C@@H]1c1ccccc1 -0.306
C#CCCCON=C1C[C@@H](O)[C@@H](O)[C@@H]2[C@@H]3C(=O)N(C(C)(C)C)C(=O)[C@@H]3CC[C@H]12 0.329
CO[C@@H]1C=CCC(=O)N[C@@H](C)C(=O)OC[C@@H](OC)[C@H](C)CCCC(=O)OC[C@H]1C 0.853
CON=C[C@@H](C)[C@H](OCc1ccccc1)C(C)C -1.29
Cc1ccc(S(=O)(=O)n2c3ccccc3c3nnc(C(=O)c4ccccc4)nc32)cc1 1.04
CC(C)CON=C1C[C@@H](O)[C@@H](O)[C@@H]2[C@@H]3C(=O)N(C4CCCCC4)C(=O)[C@@H]3CC[C@H]12 -0.651
CO[C@@H]1COC(=O)CC=C[C@@H](C)[C@H](OC)COC(=O)[C@@H](C)COC(=O)CC=C[C@H]1C 0.666
COC(=O)CC=C[C@@H](C)[C@@H](C=NO[C@@H](C)c1cn([C@H](CO)Cc2ccccc2)nn1)OC 0.24
COC(=O)CC=C[C@@H](C)[C@@H](C=NOC[C@@H](O)[C@H]1O[C@@H]2OC(C)(C)O[C@@H]2[C@H]1O)NS(=O)(=O)c1ccc(C)cc1 -0.336
COc1ccc(O[C@H]2C=C[C@@H](c3ccccc3)O[C@@H]2COC(=O)CCC(C)=NOC(C)CN2CCCc3nc(C)c(C)cc32)cc1 (some centres undefined) 1.09
CCOC(=O)NN=C1C[C@@H](O)[C@@H](O)[C@@H]2[C@@H]3C(=O)N(Cc4ccc5c(c4)OCO5)C(=O)[C@@H]3CC[C@H]12 0.298
CC(C)=NO[C@H](C)c1cn([C@H](CO)Cc2ccccc2)nn1 0.517
CCOC(=O)[C@H](CC(C)C)NC(=O)CCC1CC(OC(=O)NCc2cccc3ccccc23)CC2(CCCC(COC(=O)NCCOc3ccccc3)O2)O1 (some centres undefined) 0.0446
CC(C)[C@@H](OCc1ccccc1)[C@H](C)C=NOC[C@@H](O)COCc1ccco1 0.7
